# An excerpt weighted towards active compounds, which were near 2.6% of everything screened.
# PKA-R1A activ – activates the PKA-R1A holoenzyme complex; PKA-R1A dissociation, Cy5-IP20 fluorescence polarization; scaled: DMSO 0%, 113 µM cGMP 100%; activation, % at 11.4 µM; 340,000 compounds, 0.083% hits; AID 504707;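 active = percent activation above the mean of all tested compounds plus 3 SD, cut at about 19% in these data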;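 also: higher means more PKAc released from R1A so a rise in polarization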
# pPAFAH FP inh – inhibitors of human plasma PAF acetylhydrolase (pPAFAH); Q13093; recombinant pPAFAH, FP-rhodamine probe fluorescence polarization; inhibition, % at 3.39 µM; 330,000 compounds, 1.5% hits; AID 463082;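 active = inhibition above the mean inhibition across the screen plus 3 SD, cut at about 25% in these data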;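 also: inhibitors block binding of the rhodamine activity-based probe so polarization drops; 0% = enzyme with DMSO and 100% = wells lacking pPAFAH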
# PAFAH2 inh – PAFAH2 (human) inhibition; Q99487; recombinant PAFAH2, FP-rhodamine activity probe, fluorescence polarization; inhibition, % at 3.39 µM; 340,000 compounds, 0.99% hits; AID 492956;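 active = inhibition above the mean over all tested compounds plus 3 SD, cut at about 30% in these data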;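 also: inhibitors block probe labeling of enzyme so polarization drops; 0% = enzyme with DMSO and 100% = wells lacking PAFAH2 protein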
# PAFAH1B2 FP inh – inhibitors of human PAFAH1B2. P68402. 340,000 compounds, 1.2% hits. inhibition, % at 3.39 µM. recombinant PAFAH1B2, FP-rhodamine activity probe, fluorescence polarization;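 active = inhibition above the mean of all tested compounds plus 3 SD, cut at about 24% in these data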;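 also: 0% = enzyme with DMSO and 100% = wells lacking PAFAH1B2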
# PAFAH1B3 FP inh – PAFAH1B3 (human) inhibition | Q15102 | recombinant PAFAH1B3, FP-rhodamine probe, fluorescence polarization | inhibition, % at 3.39 µM | 340,000 compounds, 0.28% hits | AID 492972;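 active = inhibition above the screen-wide average of all tested compounds plus 3 SD, cut at about 25% in these data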;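 also: 0% = enzyme with DMSO only and 100% = wells lacking PAFAH1B3 protein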
# PKA-R2B act – activators of human PKA-R2B complex. PKA-R2B holoenzyme dissociation, Cy5-IP20 fluorescence polarization; R2B truncated from residue 108, S112A mutant; 0% DMSO only, 100% 113 µM cGMP. AID 504700. activation, % at 11.4 µM. P22694+P31323. 340,000 compounds, 0.079% hits;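 active = activation above a cutoff set at the mean over all compounds plus 3 SD, cut at about 18% in these data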;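 also: higher means more holoenzyme dissociation and a rise in polarization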
# Target sequence (P31323 whole entry, looked up, other chains not shown, the tested form may be a part): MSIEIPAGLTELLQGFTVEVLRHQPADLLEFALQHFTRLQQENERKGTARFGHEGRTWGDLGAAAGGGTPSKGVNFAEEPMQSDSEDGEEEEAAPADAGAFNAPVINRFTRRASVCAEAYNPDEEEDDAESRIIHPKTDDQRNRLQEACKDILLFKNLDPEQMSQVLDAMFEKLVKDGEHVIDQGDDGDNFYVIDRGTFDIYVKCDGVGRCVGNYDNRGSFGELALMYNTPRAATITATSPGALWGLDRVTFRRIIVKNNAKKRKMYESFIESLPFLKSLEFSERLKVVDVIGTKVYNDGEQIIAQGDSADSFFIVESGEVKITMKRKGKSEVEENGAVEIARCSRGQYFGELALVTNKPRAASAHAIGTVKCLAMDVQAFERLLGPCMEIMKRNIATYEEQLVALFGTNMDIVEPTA
# pPAFAH confirm – pPAFAH (human) inhibition, confirmed; AID 463230; recombinant pPAFAH, FP-Rh probe fluorescence polarization; 2,300 compounds, 72% hits; shares compounds with pPAFAH FP inh; inhibition, % at 3.39 µM;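 active = mean inhibition of the triplicate above the hit cutoff set for the earlier primary screen, cut at about 25% in these data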;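 also: 0% = enzyme with DMSO and 100% = wells lacking pPAFAH enzyme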
# * = called active by the depositor; nt = not tested or not shown.
SMILES,PKA-R1A activ,pPAFAH FP inh,PAFAH2 inh,PAFAH1B2 FP inh,PAFAH1B3 FP inh,PKA-R2B act,pPAFAH confirm
CN1C(=O)c2cccc3c(Cl)ccc(c23)C1=O,-9,3,5,-1,-2,-12,nt
Cc1ccc(NC(=O)COc2cccc(/C=C3\SC(=S)N(CCC(=O)O)C3=O)c2)cc1Cl,8,40*,6,5,1,-2,27*
N[C@@H](Cc1cc(I)c(Oc2cc(I)c(O)c(I)c2)c(I)c1)C(=O)O,nt,44*,nt,nt,nt,nt,39*
CCOc1ccc(C(=O)N[C@H](C(=O)Nc2ccc(S(=O)(=O)Nc3nccs3)cc2)C(C)C)cc1,-14,10,1,4,6,3,nt
Cc1c(CC(=O)N2CCC(O)CC2)c(=O)oc2cc3c(cc12)CCC1(CCCCC1)O3,1,nt,nt,nt,nt,-7,nt
CCCCC1SC(N)=NC1=O (configuration not stated),-4,nt,-7,4,5,-4,nt
CCCOC(=O)c1cc(-c2ccc(/C=C3/C(=O)N(C)C(=O)C(C#N)=C3C)o2)ccc1Cl,9,58*,11,7,7,-7,26*
COc1ccc(-c2csc(NC(=O)c3ccc(C(C)(C)C)cc3)c2C(=O)O)cc1,nt,37*,nt,nt,nt,nt,41*
COc1cccc(N2CC(NS(=O)(=O)c3ccc4ccccc4c3)CC2=O)c1 (configuration not stated),-10,5,2,10,4,-8,nt
COc1cc(C(=O)NC2CCN(CC(=O)Nc3cccc(C)c3C)CC2)cc(OC)c1OC,-2,4,0,1,14,-3,nt
N#C/C(=C\c1ccc([N+](=O)[O-])o1)C(=O)Nc1ccc(F)cc1,1,44*,9,1,7,0,24
O=C1NC(=Nc2ccccc2)S/C1=C\C=C\c1ccco1,-4,60*,30,3,13,-5,38*
NS(=O)(=O)c1ccc(N=Nc2c(O)c(C(=O)O)cc3ccccc23)cc1,-15,41*,16,3,13,5,26*
COc1ccccc1N1CCN(C(=O)c2ccc3c(c2)NC(=O)C(CSCc2ccccc2C)N3)CC1 (configuration not stated),nt,25*,nt,nt,nt,nt,nt
CC1CC(C)CN(C(=O)C2CCN(S(=O)(=O)c3cccc4cccnc34)CC2)C1 (configuration not stated),-5,7,4,2,5,-7,nt
CC(C(=O)NCc1ccccc1)N(Cc1ccccc1Cl)C(=O)c1snc(C(N)=O)c1N (configuration not stated),-3,-1,4,-1,-1,-9,nt
CC[C@H](C)[C@H]1CNC(=O)C(=O)N1CC1CCN(CCc2ccccc2)CC1,-13,nt,-7,3,8,-13,nt
CC(C)(C)c1ccc(C(=O)Nc2sc3c(c2C(=O)O)CCC3)cc1,0,37*,14,47*,10,5,41*
Cc1cc(C=O)c(C)n1-c1cccc(C(=O)O)c1,0,10,17,10,5,-1,nt
Oc1ccc(/C=N/Nc2ccc(Cl)nn2)c(O)c1O,-7,57*,29,1,16,-1,12
CCC1=NN2C(=N)/C(=C/c3cc(C)n(Cc4ccccc4)c3C)C(=O)N=C2S1,-3,18,-6,15,1,-2,nt
O=C(CSc1nccn1-c1ccccc1)N1CCc2ccccc21,-2,3,-2,-2,4,-3,nt
CCNc1ccc(Br)cc(C(=O)/C=C/c2ccccc2Cl)c1=O,-9,46*,36*,3,9,-2,28*
Cc1cc(/C=C2\C(=N)N3N=C(c4ccco4)SC3=NC2=O)c(C)n1Cc1ccccc1,-10,36*,16,36*,13,6,70*
COc1ccc(CNc2oc(-c3cccc4ccccc34)nc2C#N)cc1,-9,-1,-7,-3,2,5,nt
SMILES,PKA-R1A activ,pPAFAH FP inh,PAFAH2 inh,PAFAH1B2 FP inh,PAFAH1B3 FP inh,PKA-R2B act,pPAFAH confirm
O=C(Oc1ccc(-c2ccccc2)cc1)N1CCOCC1,1,94*,32*,5,-2,4,98*
O=C(O)CSc1cc(C(=O)c2cc(F)ccc2O)cn2c(=O)c3c(-c4ccccc4)csc3nc12,-3,53*,-32,-26,-41,1,65*
COc1cccc2c1NC(C(=O)O)C1CC=CC21 (configuration not stated),2,57*,48*,30*,24,-7,11
Cc1ccc(N=Cc2cccc(O)c2O)c(C)c1,-11,37*,9,10,17,-3,10
O=C(COC(=O)/C=C/c1cccc(C(F)(F)F)c1)Nc1cccc(S(=O)(=O)NC2=NCCC2)c1,0,nt,nt,nt,nt,-10,nt
CN(C(=S)NC(=O)C1CC1)c1ccc(O)cc1,2,61*,-1,8,-2,-2,2
COc1ccc(S(=O)(=O)N2CCOCC2)cc1NC(=O)COC(=O)c1[nH]c(C)c(C(C)=O)c1C,-8,0,5,4,0,-9,nt
CN(C)C(=O)NC(Nc1ccc(Cl)cc1Cl)C(Cl)(Cl)Cl (configuration not stated),-4,42*,9,1,4,-10,4
Cc1ccccc1S(=O)(=O)Cc1ccc(C(=O)NCCCN2CCCC2)o1,-6,35*,-8,5,0,-4,0
CC1=C(C(=O)OCc2ccccc2)C(c2ccccc2)NC(=O)N1CCCCCC(=O)O (configuration not stated),-9,10,-5,-8,0,14,nt
O=C(N/N=C1/CC2CCC1C2)c1cc2ccccc2cc1O (configuration not stated),-6,46*,3,0,-2,-15,4
CCCN(CCC)C(=O)C(c1ccccc1)C1(O)CCCCC1 (configuration not stated),-5,nt,7,6,0,-3,nt
Cc1cc(C)c(C)c(C(=O)C(=O)c2ccccc2)c1,6,nt,0,0,0,-5,nt
Oc1c(Br)cc(/C=N/Nc2ccc(Cl)nn2)cc1Br,2,52*,33*,16,28*,-19,58*
CNC(=O)CS(=O)CC(=O)Nc1cc(OCCOC)c(Cl)cc1Cl (configuration not stated),11,30*,-1,4,3,2,nt
O=C(Nc1ccc(S(=O)(=O)N2CCOCC2)cc1)c1ccccc1F,-6,6,-3,3,6,8,nt
CNc1ccc(Br)cc(C(=O)/C=C/c2cccc(OC)c2OC)c1=O,-11,20,13,5,6,-1,nt
